Screening data deposited in PubChem by National Center for Advancing Translational Sciences (NCATS).
12-LOX inh – Primary qHTS assay for inhibitors of human arachidonate 12S-lipoxygenase (ALOX12): Round 2. purified 12hLO, xylenol orange hydroperoxide absorbance. Potency, µM (doses to about 108 µM), without a hit: top-dose activity change, negative = inhibition, actives largely listed as inhibitors. 580,000 compounds, 1.1% hits; also: potency is read from the fitted curve at half-maximal effect; % is scaled to controls: 0 for no effect and ±100 for the full control effect
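Purified human 12hLO (150 nM final) in 25 mM Hepes, 0.01% Triton X-100, pH 7.0 was preincubated 15 min at room temperature with compound. Then 40 uM arachidonic acid was added, 30 min. Hydroperoxide was read by Fe-XO absorbance ratio 573/405 nm.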
Pol kappa inh – qHTS for Inhibitors of Polymerase Kappa; DNA polymerase kappa (Homo sapiens), Q9UBT6; purified Pol kappa, fluorescent DNA synthesis assay, 10 min; Potency, µM (titrated, usually from 107 µM), inactives show top-dose activity, negative = inhibition, most hits filed as inhibitors; 400,000 compounds, 0.53% hits; AID 588579, 2011; also: potency is read from the fitted curve at half-maximal effect; % is scaled to controls: 0 for no effect and ±100 for the full control effect
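Inhibition of 10 nM Pol kappa is measured by a fluorescent read-out at 0 and 10 min following addition of 50 nM substrate (final), with a 15-min room-temperature compound preincubation.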
POLB inh – qHTS Assay for Inhibitors of DNA Polymerase Beta; P06746; Pol beta primer extension/strand displacement, fluorescence kinetic; Potency, µM (series often up to 114 µM), for inactives: at the top dose activity change, negative = inhibition, hits mostly inhibitors; 340,000 compounds, 1.3% hits; AID 485314, 2010; also: potency is read from the fitted curve at half-maximal effect; % is scaled to controls: 0 for no effect and ±100 for the full control effect
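Preincubation: enzyme (10 nM) with compound, 15 min, RT. Reaction: substrate added to 50 nM final. Reads: 0 and 10 min. Analysis: normalized, Hill fit.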
Pol iota inh – qHTS for Inhibitors of Polymerase Iota | DNA polymerase iota (Homo sapiens), Q9UNA4 | Pol iota fluorescent replication assay, 10 min | Potency, µM (highest dose often 115 µM), inactives show top-dose activity, negative = inhibition, actives largely listed as inhibitors | 390,000 compounds, 1% hits; also: potency is read from the fitted curve at half-maximal effect
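Fluorescent replication assay read twice, at 0 min and 10 min after adding 50 nM (final) substrate. Enzyme (10 nM) and compounds were first incubated 15 min at room temperature; enzyme-free buffer wells were negative controls.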
PI5P4K alpha inh – qHTS for Inhibitors of phosphatidylinositol 5-phosphate 4-kinase (PI5P4K); Phosphatidylinositol 5-phosphate 4-kinase type-2 alpha (Homo sapiens), P48426; PI5P4Kalpha enzyme, ADP-Glo luminescence, 60 min; active compounds read low; max response, %; 330,000 compounds, 1.2% hits; active = max response of -50% or lower; inconclusive = between -30% and -50%; inactive = -30% or higher; also: value at the top dose of about 77 µM; % is scaled to controls: 0 for no effect and ±100 for the full control effect
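ADP-Glo luminescence end-point read after a 60 min room-temperature kinase reaction of PI5P4Kalpha plus substrate, initiated with ATP at 5 microM final. Buffer: 0.038 M HEPES pH 7.4, EGTA, 0.1% CHAPS, 5% DMSO.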
Pol eta inh – qHTS for Inhibitors of Polymerase Eta; recombinant Pol eta, fluorescent DNA replication assay; 390,000 compounds, 1.2% hits; DNA polymerase eta (Homo sapiens), Q9Y253; Potency, µM (titrated, usually from 114 µM), without a hit: at the highest dose activity change, negative = inhibition, usual class: inhibitors; also: potency is read from the fitted curve at half-maximal effect; % is scaled to controls: 0 for no effect and ±100 for the full control effect
Target sequence (Q9Y253 whole entry, looked up): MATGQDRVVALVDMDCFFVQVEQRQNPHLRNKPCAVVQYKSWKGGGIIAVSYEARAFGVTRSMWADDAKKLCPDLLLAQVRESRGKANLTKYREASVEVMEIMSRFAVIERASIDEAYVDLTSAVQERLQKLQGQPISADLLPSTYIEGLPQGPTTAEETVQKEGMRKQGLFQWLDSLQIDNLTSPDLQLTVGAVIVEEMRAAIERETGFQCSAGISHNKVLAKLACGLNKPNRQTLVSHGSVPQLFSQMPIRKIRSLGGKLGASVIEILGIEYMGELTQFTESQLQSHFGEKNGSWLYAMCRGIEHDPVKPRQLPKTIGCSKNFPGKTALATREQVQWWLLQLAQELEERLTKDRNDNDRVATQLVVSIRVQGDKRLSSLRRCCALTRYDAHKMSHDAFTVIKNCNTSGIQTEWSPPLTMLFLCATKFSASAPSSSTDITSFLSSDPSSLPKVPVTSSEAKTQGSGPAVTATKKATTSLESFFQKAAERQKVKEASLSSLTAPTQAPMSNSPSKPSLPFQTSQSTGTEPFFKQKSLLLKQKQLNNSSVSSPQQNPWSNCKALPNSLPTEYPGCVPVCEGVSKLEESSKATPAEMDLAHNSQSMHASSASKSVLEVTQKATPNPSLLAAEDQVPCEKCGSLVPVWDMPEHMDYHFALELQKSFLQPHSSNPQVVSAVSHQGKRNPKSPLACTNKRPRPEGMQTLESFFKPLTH
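Fluorescent replication assay: 50 nM final substrate added after a 15 min room-temperature compound preincubation with 10 nM enzyme. Signal taken at 0 min and again at 10 min.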
An asterisk follows results filed as active; ? = inconclusive; nt = no result given; ! = not confirmed by another sample. The list is not random: actives were taken first. Their share in the collection is about 2.9%. Unless noted, calls follow the shape of the dose curve; as a rule, active = well fitted inhibition curve with a large enough effect; inconclusive = small, poorly fitted or top-dose-only effect, or another doubt; inactive = no such curve, though single readings can be large or run the other way.

SMILES	12-LOX inh	Pol kappa inh	POLB inh	Pol iota inh	PI5P4K alpha inh	Pol eta inh
O=C(Cn1nc2n(c1=O)CCCC2)Nc1ccc2c(c1)OCO2	5%	nt	nt	nt	nt	nt
S=c1[nH]nc(COc2ccccc2)n1/N=C/c1ccccn1	1.6µM*	-1%	57%	-18%	-3	-18%
O=C(c1ccccc1F)N1CCc2nc(C3CC3)nc(-c3ccc(Cl)cc3)c2CC1	20%	nt	nt	nt	nt	nt
O=C(COC(=O)Cc1ccsc1)Nc1cccc(Cl)c1	-25%	-16%	nt	-5%	7	-15%
O=C(Cc1csc(-c2ccc(F)cc2)n1)Nc1ccnn1Cc1ccccc1Cl	7%	nt	nt	nt	nt	nt
COc1ccc(/C=C/C(=O)OCc2cc(=O)n3c(n2)sc2ccccc23)cc1	5%	-11%	?	71%	-18	-2%
O=S(=O)(Nc1nc(-c2sccc2Cl)cs1)c1cc(Cl)ccc1Cl	nt	-19%	32µM*	?	-50*	?
COc1cccc(CN(C)C(=O)C23CC4CC(CC(C4)C2)C3)c1OC	0%	nt	nt	nt	nt	nt
Cc1ccc(NC(=O)Nc2cnccn2)cc1	8%	-4%	53%	-20%	-3	0%
CN(Cc1c(O)ccc2c1oc(=O)c1ccccc12)C1CCCCC1	0.89µM*	-10%	-8%	?	nt	-26%
Cc1cccc(C)c1Nc1nc2ccccc2o1	6%	4%	-8%	24%	2	-26%
Cc1ccc(SCC(=O)NC(=O)NCc2ccco2)cc1C	nt	nt	40µM*	nt	nt	nt
O=C(O)CCc1ccc(-c2ccc(F)cc2)n1CC(=O)O	?	-13%	-3%	?	0	11µM*
Cc1ccc2nc(-c3ccco3)cc(C(=O)O)c2c1	7.9µM*!	nt	nt	nt	nt	nt
CC(=O)c1c(NC(=O)c2ccccc2)[nH]c(-c2ccccc2)nc1=S	40µM*	-1%	14%	14%	?	-7%
c1ccc(-n2nnc3ccccc32)cc1	-5%	19%	6%	30%	-1	-5%
CC1(C)CC(=O)C2=C(C1)NC(Nc1nc3ccccc3o1)=NC2c1ccc(F)cc1 (configuration not stated)	8%	nt	nt	nt	nt	nt
CSc1ccccc1C(=O)NC1CCC(C)CC1 (configuration not stated)	19%	nt	nt	nt	nt	nt
CC1=NN(Cc2ccccc2)C(=O)C1	-1%	-17%	43%	3.2µM*	2	-12%
CCc1ccc(/C=N/NC(=S)NCCc2ccccc2)cc1	22µM*	-15%	-1%	5%	-1	1%
COc1ccc(C(=O)O)cc1NC(=S)NC(=O)CSc1ccc(Cl)cc1	?	-3%	-1%	109%	-16	5%
Cc1ccccc1C(=O)Nc1ccc(Cl)cc1C(F)(F)F	44%	nt	nt	nt	nt	nt
COCCn1c(NC(=S)NC(=O)C2CC2)cc(=O)[nH]c1=O	?	0%	2%	80%	-60*	-14%
CC1(C#CC[N+]2(C)CCCCC2)CCC2C(O1)c1ccccc1OC2(C)C (configuration not stated)	?	5%	0%	40µM*	-2	-10%
CCc1nc(N2CCN(C(=O)c3ccco3)CC2)c(C#N)c2c1COC(C)(C)C2	-16%	-7%	22%	-10%	0	-8%
SMILES	12-LOX inh	Pol kappa inh	POLB inh	Pol iota inh	PI5P4K alpha inh	Pol eta inh
O=C(O)CNS(=O)(=O)c1ccc2c3c(cccc13)C(=O)N2	15%	?	9%	?	-16	32µM*
CN(Cc1ccccc1)C(=O)C1CCN(Cc2cccc3ccccc23)CC1	1.3µM*	nt	nt	nt	nt	nt
CCCC(=O)Nc1cccc(C(=O)NCCN2N=C(c3ccccc3)CCC2=O)c1	11%	nt	nt	nt	nt	nt
Cc1cc(Oc2cc(C#N)c(C#N)cc2Oc2ccc(Cl)c(C)c2)ccc1Cl	-29%	nt	nt	nt	nt	nt
Cn1c(=O)c2c(nc(Cl)n2CCC#N)n(C)c1=O	15%	nt	nt	nt	nt	nt
CNC(=O)c1ccc(-c2nc(CN3CCN(C(=O)Nc4ccc(Cl)cc4)CC3)c(C)o2)cc1	-11%	nt	nt	nt	nt	nt
O=S1(=O)Nc2c(ccc3cccnc23)-c2ccccc21	nt	-9%	18%	?	nt	3%
CCOC1CCCc2oc(-c3ccc(OC)cc3)c(C(=O)NCCCCO)c21 (configuration not stated)	13µM*	nt	nt	nt	2	nt
COc1ccc2[nH]c(O)c(N=NC(=O)Cc3cccs3)c2c1	12%	-40%	?	?	-69*	32µM*
Nc1ccc(O)c2c(=O)cc(-c3ccccc3Cl)oc12	1%	-11%	22µM*	-19%	-1	-12%
CCCC(CCC)C(=O)NCCc1c[nH]c2ccc(C)cc12	38%	nt	nt	nt	nt	nt
Cc1oc(-c2ccccc2)nc1CC(=O)Nc1ccc(Cl)cc1Cl	7.9µM*	nt	nt	nt	nt	nt
COc1ccccc1CCC(=O)N1CCN(S(=O)(=O)c2cccc(F)c2)CC1	0%	-14%	nt	21%	6	-9%
COC(=O)c1sc(=S)n(-c2cccc(OC)c2)c1N	13µM*	nt	nt	nt	nt	nt
N#Cc1cnc2ccc(Cl)cc2c1Nc1cccc(C(F)(F)F)c1	-65%	nt	nt	nt	nt	nt
Cc1ccc2nc3sc(C(=O)Nc4c(C)[nH]c(=O)[nH]c4=O)c(N)c3cc2c1	?	-26%	50µM*	4%	-28	?
N#Cc1nc(-c2ccccc2)oc1N1CCN(c2ccccc2)CC1	0%	nt	nt	nt	nt	nt
COc1ccc(S(=O)(=O)Nc2ccc(O)c3ccccc23)cc1	-39%	-7%	8%	20µM*	-28	-17%
COc1ccc(S(=O)(=O)NCCc2ccccc2)cc1-c1nc(C(C)C)no1	-2%	nt	nt	nt	nt	nt
